A selection follows.
aSyn 5UTR act – Activators working through SNCA 5'UTR binding (MLPCN); alpha-synuclein 5'UTR reporter, activators screen; hit rate 7.1% among 300,000; AID 1814; activity score, % (tested at 7.5 µM), hits read low; in the data active = activity score below about -60%
* = called active by the depositor.

SMILES | aSyn 5UTR act
CC(=O)Nc1ccccc1C(=O)C(=O)Nc1ccccc1 | -96*
O=C(N/N=C/c1ccc(OCc2ccccc2)cc1)c1cccs1 | -116*
Cc1ccc(CSc2ccc(-c3cccs3)nn2)cc1 | -99*
CC(=O)NC1=NC(=O)/C(=C/c2cc(C)n(-c3ccc(NC(C)=O)cc3)c2C)S1 | -80*
O=C(O)c1ccc(-c2nc(-c3ccccc3)cs2)cc1 | -140*
COc1ccc(CNC(=O)Nc2ccccc2)cc1 | -114*
CC(C)(C)c1cc(NC(=O)c2cc(F)c(F)c(F)c2F)no1 | -63*
CC1CN(C(=O)c2ccc(-c3ccccc3Cl)o2)CC(C)O1 (stereo unspecified) | -64*
Cc1ccc(OCCCn2c(CO)nc3ccccc32)cc1 | -62*
CCC1=[N+](CC(=O)c2ccc(C)cc2)CCn2cccc21 | -123*
CC(=O)Nc1ccc(N/C=C/C(=O)c2ccco2)cc1 | -323*
CCCCc1ccc(NC(=S)Nc2ccc(Cl)c(S(=O)(=O)N(C)C)c2)cc1 | -68*
O=C(Nc1ccccc1Cl)C1Cc2ccccc2O/C1=N\O (stereo unspecified) | -88*
O=C(Nc1ccc2c(c1)OCO2)c1ccc(Br)o1 | -256*
Cc1cc(C(=O)COC(=O)c2ccc(Cl)c(S(N)(=O)=O)c2)c(C)n1CC1CCCO1 (stereo unspecified) | -104*
COc1ccc(-c2cc3c(=O)n(CC(=O)NCc4ccc(F)cc4)ncn3n2)cc1 | -75*
O=C(O)c1ccccc1-c1ncc(-c2ccccc2)o1 | -137*
COc1ccc(-c2cc(C(F)F)n3ncc(C(=O)N4CCc5ccccc54)c3n2)cc1 | 60
COc1cccc(/C=C/C(=O)c2ccc[nH]2)c1 | -305*
Cc1cc(N)c2cc(NC(=O)/C=C/c3ccccc3Cl)ccc2n1 | 107
CNC(=O)c1cccnc1Nc1cccc(C(F)(F)F)c1 | -148*
O=C(NC1CCCCCC1)c1ccc(N2CCCC2=O)cc1 | -101*
COc1cc(/C=N/Nc2nncc3ccccc23)cc(OC)c1OC | -108*
CN(C)CCCN(C(=O)CCc1ccccc1)c1nc2ccc(Cl)cc2s1 | 109
CC(C)(C)C1CCc2c(sc3c2C(=O)NC(c2ccco2)N3)C1 (stereo unspecified) | -186*
SMILES | aSyn 5UTR act
CCNC(=O)c1cc2c(=O)n3cccc(C)c3nc2n(CCc2ccccc2)c1=N | -105*
CCCCN(CC)S(=O)(=O)c1ccc(C(=O)Nc2nnc(-c3ccccc3Cl)o2)cc1 | 76
COC(=O)CCN1CCc2cc(N=Nc3ccc([N+](=O)[O-])cc3)ccc21 | -96*
CCOC(=O)N1CCN(c2ncnc3c2cnn3-c2ccc(Cl)cc2)CC1 | -86*
COCC(C)NC(=O)c1noc2c1CCc1cc(OC)ccc1-2 (stereo unspecified) | -133*
COc1ccc(Nc2cc(Nc3cccc(OC)c3)ncn2)cc1 | -80*
O=[N+]([O-])c1ccccc1NCCNc1ncc(C(F)(F)F)cc1Cl | -77*
Cc1cc2ccc3ccccc3c2cc1CN(C)C | -76*
COc1ccccc1C(=O)N(C)c1nnc(-c2ccccc2)s1 | -117*
CCn1c(/C=C/c2c[nH]c3ccccc23)nc2ccccc2c1=O | -176*
Cc1ccc(Nc2cc(C)nc(-c3ccccc3)n2)cc1 | -124*
CCOc1ccc(/C=C/C(=O)Nc2cccc(C(C)=O)c2)cc1 | -151*
Cc1cc(N=NC(=O)c2ccccc2O)c2ccccc2c1O | -123*
COC(=O)C(C)N1C(=O)S/C(=C/c2cc(C)n(C(C)C)c2C)C1=O (stereo unspecified) | -127*
O=C(COc1ccccc1C(=O)c1cnn(-c2ccccc2)c1)Nc1ccc2ccccc2c1 | -136*
CCCC(=NCCc1c(C)[nH]c2ccccc12)C1=C(O)CC(c2ccccc2)CC1=O (stereo unspecified) | 86
Cc1cnc(NC(=O)CSc2nnc(-c3ccccc3)o2)s1 | -139*
COc1ccc(Nc2ncnc3ccccc23)cc1 | -152*
CCn1cc(Cl)c(C(=O)Nc2ccccc2C(N)=O)n1 | -87*
Oc1ccccc1N=Nc1ccccc1O | 58
COc1ccc(Br)cc1C(=O)Nc1cc(C)cc(C)c1 | -62*
Cc1nn(C)c(Sc2ccccn2)c1[N+](=O)[O-] | -87*
Cn1c(-c2ccccc2)cnc1N | -122*
CCOc1ccc(CNC(=O)Nc2ccccc2)cc1 | -103*
Cc1nc2ccc(N)cc2c(=O)n1Cc1ccc(Cl)cc1 | -74*
SMILES | aSyn 5UTR act
CCOC(=O)c1c(C)[nH]c(C(=O)OCCOc2ccccc2C)c1C | -132*
CC(=O)NCCc1nc2cc(NC(=O)c3ccc(Cl)cc3)ccc2n1C | -98*
CCN1CCN(c2ccc(NC(=O)c3cccc(F)c3)cc2Cl)CC1 | -82*
Cc1ccc2nc(-c3ccc4c(c3)NC(=O)CO4)cn2c1 | -80*
CC(=O)c1cnc(-c2ccccc2Cl)s1 | -82*
COC(=O)c1ccc(-c2ccc(/C=N/NC(=O)Cc3nnc(N)s3)o2)cc1 | -67*
COC(=O)c1ccc(COC(=O)c2nn(C)c(=O)c3ccccc23)cc1 | -64*
COc1ccc(C(=O)NC(=O)Nc2cc(C)ccn2)cc1 | 72
CC(=O)c1ccc2c3c(cccc13)C(=O)N(CCc1ccccc1)C2=O | -138*
COc1ccc([N+](=O)[O-])cc1Nc1c2ccccc2nc2ccccc12 | 77
Cc1ccc(NC(=O)CN2C(=O)N/C(=C/c3ccc(N4CCOCC4)cc3)C2=O)cc1 | -118*
Cc1cccnc1NC(=S)Nc1ccc(Cl)c(Cl)c1 | -142*
CCOc1ccc(-c2nnc(SCC(=O)Nc3ccc4c(c3)c3ccccc3n4CC)n2N)cc1 | 84
Cc1nn2c(nc(N3CCCCC3)c3ccccc32)c1C=O | 55
CCn1c(CNc2ccc(OC)cc2)nnc1SCC(=O)N1CCCc2ccccc21 | -70*
COc1ccc(C(=O)Nn2c(SCC(=O)NCc3ccccc3)nc3ccccc3c2=O)cc1 | 77
Cc1c(C(=O)Nc2cccc(F)c2)cnn1-c1ccccc1 | -212*
CN(/N=C/c1ccc2c(c1)OCO2)c1ccccc1 | -169*
CC(=O)c1sc2nc(-c3cccs3)ccc2c1N | -272*
CC(=O)c1ccc(-c2ccc(C(=O)N3CCCc4ccccc43)o2)cc1 | -66*
COc1ccc(CNC(=O)c2ccc(-c3ccccc3)cc2)cc1 | -115*
COc1ccc(C2=NN(c3nc(-c4ccc(CNC(C)=O)cc4)cs3)C(c3ccco3)C2)cc1 (stereo unspecified) | -78*
COc1ccc(C2OC3=C(Nc4cc(C)c(C)cc4N3)C2=O)cc1 (stereo unspecified) | -98*
Cc1cccc(/C(N)=N/OC(=O)c2cccnc2)c1 | -73*
CCc1nc(-c2ccc(-c3ccc(OC)cc3)nc2OC)no1 | -132*
SMILES | aSyn 5UTR act
O=C(/C=C1\NCC2c3ccccc3CCN2C1=O)c1ccccc1 (stereo unspecified) | -156*
Cc1ccc(C2CCN(C(=S)NC(C)(C)C)C2)cc1 (stereo unspecified) | -93*
COc1ccc(C(=O)Nc2ccc(N3CCCC3)cc2)cc1OC | -166*
CCCC(=O)Nc1nc2ccc(OC)cc2s1 | -133*
CCCCNc1ncnc2c1cnn2-c1ccc(Cl)cc1 | -137*
O=C(N/N=C\c1cccc(Cl)c1)c1n[nH]c2c1CCCC2 | -152*
COc1ccc2cc(-c3[nH]ncc3CN3CCCCO3)ccc2c1 | -106*
CCn1c(SCC(=O)c2ccc(Cl)cc2)nnc1C(C)C | -76*
Cc1ccc(NC(=O)CN(C)S(=O)(=O)c2cccs2)cc1F | -64*
COc1ccc(C2=NN(S(C)(=O)=O)C(c3cccs3)C2)cc1OC (stereo unspecified) | -115*
O=[N+]([O-])c1cc(-c2nnc(C34CC5CC(CC(C5)C3)C4)o2)cc([N+](=O)[O-])c1 | -97*
CCc1cc2c(=O)n3c(nc2s1)-c1[nH]c2ccc(OC)cc2c1CC3 | -103*

Bioassay records from PubChem BioAssay.
